The list is not random: actives were taken first. Their share in the collection is about 4.1%.
hgDAF-12 ag: H. glycines DAF-12 receptor agonists, primary screen, cell-based, luminescence, HEK293, GAL4 fusion, UAS-luciferase; Nuclear hormone receptor DAF-12 (Heterodera glycines), GAL4 fusion; HEK293 GAL4-hgDAF12 UAS-luciferase reporter, agonist luminescence; normalized to butyrate control; activation, % at 6.8 µM; 370,000 compounds, 1.8% hits; AID 687014, 2013;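 active = activation above a cutoff set at the mean of all screened compounds plus 3 SD, cut at about 10% in these data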
DAX1 inh-1: DAX1 (NR0B1) inhibitors, primary screen, cell-based, HEK293, Gal4-DAX1, luciferase luminescence; HEK293 Gal4-DAX1 luciferase reporter; inhibition, % at 6.75 µM; 340,000 compounds, 0.99% hits;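 active = inhibition above the mean over all tested compounds plus 3 SD, cut at about 4.2% in these data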;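 also: inhibition shows as a rise in luminescence from relieved DAX1 repression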
Target sequence (P51843 207-470 limits assumed): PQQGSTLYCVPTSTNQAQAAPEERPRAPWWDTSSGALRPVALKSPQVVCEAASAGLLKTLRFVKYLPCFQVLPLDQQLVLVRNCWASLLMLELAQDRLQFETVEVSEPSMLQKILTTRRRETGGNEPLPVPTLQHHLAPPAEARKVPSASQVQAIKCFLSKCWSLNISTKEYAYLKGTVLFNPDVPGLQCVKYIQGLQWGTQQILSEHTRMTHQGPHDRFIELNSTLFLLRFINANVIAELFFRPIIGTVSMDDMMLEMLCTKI
ssDAF-12 act: S. stercoralis DAF-12 nuclear receptor activators, primary screen, cell-based, luminescence, HEK293, GRIP1 co-expression, lit1-tk-luc. activation, % at 6.8 µM. 370,000 compounds, 1% hits. Nuclear hormone receptor DAF-12 (Strongyloides stercoralis). HEK293 ssDAF-12/GRIP1 lit1-tk-luc reporter; % of 3 µM dafachronic acid response. AID 652126, 2013;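 active = activation above the mean over all tested compounds plus 3 SD, cut at about 0.9% in these data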
hcDAF12 agonist: H. contortus DAF-12 nuclear receptor activators, primary screen, cell-based, luminescence, HEK293, lit1-tk-luc reporter. HEK293 hcDAF-12 lit1-tk-luc reporter; 0% DMSO, 100% Δ7-dafachronic acid. activation, % at 6.8 µM. 370,000 compounds, 1.4% hits;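 active = activation above the mean of all tested compounds plus 3 SD, cut at about 5.5% in these data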
DAX1 inh-2: DAX1 (NR0B1) inhibitors on StAR promoter, primary screen, cell-based, luminescence, SF-1 (NR5A1), full-length DAX-1; HEK293T StAR-luciferase reporter, SF-1/DAX-1 repression relief; inhibition, % at 6.8 µM; 370,000 compounds, 1.1% hits; AID 652010, 2013;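 active = inhibition above the mean over all tested compounds plus 3 SD, cut at about 3.6% in these data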;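 also: higher inhibition means more luminescence from relief of DAX-1 repression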
Numbers stand for hits; 0 = inactive; - = no result given.

SMILES	hgDAF-12 ag	DAX1 inh-1	ssDAF-12 act	hcDAF12 agonist	DAX1 inh-2
CC(=O)Cn1cnc2c(cnn2-c2ccc(F)cc2)c1=O	0	0	1.0	0	0
Cc1ccc2cc(CCNC(=O)c3ccco3)c(=O)[nH]c2c1C	12.9	0	0	6.5	4.4
Cc1cccn2c(CN(C)C3CCOC3)c(C(=O)N3CCCCC3)nc12 (stereo not given)	0	4.3	0	0	0
CCC(=O)Nc1cccc(NC(=O)c2cc3ccccc3o2)c1	11	0	0	0	0
O=C(/C=C(\Nc1cccc(F)c1)c1ccccc1)c1ccccc1	0	-	0	0	0
CSc1ccccc1OCc1cc(C(=O)NC2CCOC2)no1 (stereo not given)	0	0	0	0	0
O=C(CN1C(=O)c2cccc3cccc1c23)Nc1ccc2c(c1)OCO2	0	4.4	0	0	0
COc1ccc(OC)c(N)c1	0	5.1	0	0	0
COC(=O)c1c(-c2ccc(F)cc2)csc1NC(=O)C1CCCO1 (stereo not given)	12	0	0	0	0
C/C(CC(=O)NCc1ccc(F)cc1)=N\NC(N)=S	0	4.8	0	0	0
Cc1cc(NC2CCCC2)n2ncc(-c3ccccc3)c2n1	0	0	0	0	0
O=C(Nc1nc(-c2ccccc2)cs1)NC1CCCCC1	0	0	0	0	0
CCCN(CCC)CCNC(=O)c1cc2c(=O)n(C)c3ccccc3c2n1C	0	5.7	0	0	0
CCOC(=O)c1nnsc1Nc1ccc(C)c(C)c1	0	4.3	0	0	0
Cc1nn(-c2ccc(Cl)cc2)c(N)c1C(O)(CSc1nccn1C)C(F)(F)F (stereo not given)	0	0	1.0	0	0
CCCc1ccc(C(=O)O/N=C(\N)c2ccccn2)cc1	0	0	0	0	0
O=[N+]([O-])c1ccc(C(O)CSC(=S)N2CCCCC2)cc1 (stereo not given)	0	5.4	0	0	0
O=C(CSc1nnc(NC(=O)C2CC2)s1)Nc1ccc(F)cc1	0	0	0	0	0
Cc1c(-c2ccccc2)nnn1-c1ccc(F)c(Cl)c1	0	-	0	0	0
O=C(OCc1cn(Cc2cccc(Cl)c2)nn1)N1CCOCC1	0	-	0	0	0
CCC(=O)Oc1ccc2oc(=O)cc(C)c2c1	0	0	0	0	0
O=C(NCc1ccccc1)[C@@H]1CCCN1C(=O)[C@H]1CCCN1C(=O)c1ccccc1F	0	-	0	0	0
C=c1[nH]cc(C(C)c2c(C)n(C)c3ccccc23)/c1=C/C (stereo not given)	0	-	0	6.0	0
CCOc1cccc(/C=N\NC(=O)Cc2cccs2)c1O	0	-	0	0	0
N#Cc1ccccc1OCC(=O)NC(=O)NCc1ccco1	11	7.0	0	0	0
SMILES	hgDAF-12 ag	DAX1 inh-1	ssDAF-12 act	hcDAF12 agonist	DAX1 inh-2
C[C@@H]1CCCN1c1cccc2c1S(=O)(=O)N1CC[C@@H](C1)O2	0	-	0	0	0
Cc1oncc1-c1csc(-c2ccccc2)n1	0	5.3	0	0	0
COC(=O)c1ccc(COc2cc(O)c3c(c2)OC(C)(C)CC3=O)cc1	0	0	0	0	0
O=C1CCC(NC(=O)Cc2ccccc2)C(=O)N1 (stereo not given)	0	-	0	0	0
CCC(=O)N1CCc2cc(Br)c(S(=O)(=O)NC3CCN(Cc4ccccc4)CC3)cc21	0	-	0	0	0
O=C(Nc1c[nH]c(=O)[nH]c1=O)c1ccccc1Br	0	6.4	0	0	0
Cc1cccc2c(=O)c(C(=O)NCCc3ccccc3)c[nH]c12	0	0	0	0	0
COC(=O)c1cc(C(c2ccccc2O)C2CCCO2)n2cccc(C(C)(C)C)c12 (stereo not given)	0	-	0	0	0

Bioassay records from PubChem.
